The results in this text go back to PubChem BioAssay.

Records with an inconclusive call do not appear. The source made the active and inactive calls.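 How the source made its calls, unless noted: active means viability increase at or above a cutoff of the median across tested compounds plus 3 SD (cut at about 8.5% in these data, passing the limit was not always enough); inconclusive means some gains above the cutoff, reason not given; inactive means the rest.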

Assay [1] is described as follows: Her2 expression decrease, cell viability multiplex – SKBR3 breast tumor cells, AlphaScreen, ATP viability, primary screen (AID 461;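 active means Her2 level under about 52% in both replicate screens, with viability over 70% of control, limit read from the data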;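 on Her2 level: lower value means less Her2 protein in the cells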;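 on viability: percent of carrier control wells set as 100% viability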). The conditions noted are these: SKBR3 Her2 protein level, 18-24 h, measured here: SKBR3 viability, ATP luminescence, at 10 µM.
Assay [2] has as its target Receptor tyrosine-protein kinase erbB-2 (Homo sapiens) (UniProt P04626). Described as above. Conditions: 18-24 h, at 10 µM, stronger effect = lower value.
The nature of assay [3]: reduced viability of SK-BR-3 breast cancer cells – cell-based, 24 h, human, pilot screen (AID 572;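 active means viability at or below 10% of carrier control in both of two separate runs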;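 further: compound exposure lasted between 18 and 24 h rather than exactly 24 h; 100% = carrier-treated control wells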). Conditions: SK-BR-3 viability, CellTiter-Glo luminescence, at 10 µM, stronger effect = lower value.
Assay [4] in a line: H69AR cell proliferation blockers – human, duplicate replicates, primary screen (AID 580;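 active means viability at or under a set limit in both replicates, limit being median viability minus 3 SD, cut at about 48% in these data, passing the limit was not always enough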;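 further: 100% = mean luminescence of untreated wells and 0% = no signal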). The conditions noted are these: H69AR lung tumor cells viability, ATP luminescence, 72 h; at 10 µM; stronger effect = lower value.
A short description of assay [5]: MRP1 drug-resistance reversers in H69AR cells – cell-based, doxorubicin co-treatment, pilot screen (AID 601;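 active means viability loss from added drug above about 55%, and viability with drug at most 40%, in both replicates, limit read from the data, passing the limit was not always enough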). The conditions noted are these: CellTiter-Glo, 72 h, at 10 µM; for differential viability (reversal): stronger effect = higher value.
Assay [6] is described as follows: yeast transport mutant growth inhibition pilot in 384-well plates, post-Golgi transport modulator project (AID 636; in the data active means inhibition above about 31%). The conditions noted are these: absorbance 615 nm, about 18 h, stronger effect = higher value.
The nature of assay [7]: growth suppression of yeast trafficking mutant, preliminary HTS, modulators of trafficking downstream of Golgi apparatus project, 1536-format plate, OD 615 nm (AID 637; in the data active means inhibition above about 30%). Conditions: yeast transport mutant growth, absorbance 615 nm, 18 h; stronger effect = higher value.
Assay [8] in a line: S. cerevisiae growth inhibition in permissive medium (OD615), pilot counter-assay for S. cerevisiae lifespan shortening project, permissive growth control (AID 705;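 active means growth inhibition above 25% in both replicates, a cutoff set 3 SD above the mean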). Conditions: OD615, 24 h, at 10 µM, stronger effect = higher value.
Assay [9] in a line: S. cerevisiae growth inhibition in restrictive medium, OD615, pilot screen, restrictive growth control, yeast lifespan reduction project (AID 706;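 active means growth inhibition above a set limit, 3 SD over mean compound inhibition, in both replicates, cut at about 43% in these data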;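 further: modified DeaD lifespan yeast strain shifted to restrictive glucose medium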). Conditions: OD615, 48 h, at 10 µM, stronger effect = higher value.
Assay [10] in a line: doxorubicin toxicity protection in MRP-1 cells – H69AR cells, CellTiter-Glo, duplicate, MRP-1 activator project, pilot screen (AID 807).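 Further: compound pretreatment 18-22 h then 72 h combined with doxorubicin; 0% = doxorubicin alone and 100% = vehicle without doxorubicin.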 The conditions noted are these: H69AR viability with doxorubicin, CellTiter-Glo luminescence; at 10 µM; stronger effect = higher value. In general terms: ATP-based viability assays read luminescence as a measure of living cells.
Assay [11] can be described thus: viability of HCT116 without oncogenic beta-catenin – human colon tumor cells, pilot screen (AID 823;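 active means cell viability at or below a set limit in both duplicate runs, the limit being the all-compound median minus 4 SD, cut at about 23% in these data, passing the limit was not always enough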;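 further: 0% = wells killed by 20 µM Hyamine and 100% = untreated DMSO cell wells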). Conditions: HCT116 beta-catenin knockout viability, CellTiter-Glo, 60 h; at 10 µM; stronger effect = lower value.
The nature of assay [12]: viability of PTEN-null HCT116 cells – cell-based, HCT116 clonal line, CellTiter-Glo, pilot screen (AID 824;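 active means viability at or below 27.92% in each of two runs, the all-compound median minus 4 SD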;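 further: 0% = 20 µM Hyamine control and 100% = vehicle cell control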). The conditions noted are these: HCT116 PTEN-deleted viability, 60 h, at 10 µM, stronger effect = lower value.
Assay [13] is described as follows: RAM pathway blockade in budding yeast – dse1pr::URA3 reporter, 5-FOA selection, pilot screen (AID 869;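 active means inhibition over a set limit, the all-compound mean plus 3 SD, in both replicate runs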;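 further: 0% = DMSO wells with no growth and 100% = 10 µM 1-NA-PP1 with full growth; RAM network block rescues cells from 5-FOA so hits raise OD615 growth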). The conditions noted are these: S. cerevisiae dse1pr::URA3 5-FOA growth, OD615, 2 d; at 10 µM; stronger effect = higher value; strain carries analog-sensitive mutant Cbk1 kinase.
A short description of assay [14]: RAM signaling pathway blockade in yeast – S. cerevisiae, Pdr1DBD-CYC8 efflux-inhibited sensitized strain, primary screen (AID 1298;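 active means RAM network inhibition above 8.4% in each of two replicates, 3 SD over the compound average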;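 further: 0% = DMSO untreated cells without growth and 100% = 10 µM 1-NA-PP1 full growth; higher means more yeast growth rescued from 5-FOA killing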). The conditions noted are these: S. cerevisiae cbk1-as DSE1-URA3 strain, 5-FOA growth OD615, 2 d; at 50 µM; stronger effect = higher value.
Assay [15] in a line: HUVEC growth inhibition – cell-based, human, primary screen (AID 575;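 active means viability at or below 30% in both replicate assays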;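 further: 100% = median of untreated cell wells with 0.1% DMSO on each plate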). The conditions noted are these: HUVEC proliferation, CellTiter-Glo luminescence, 72 h; at 10 µM; stronger effect = lower value.
[16] abbreviates: H69AR cells + 2 uM doxorubicin, measured here: viability with 2 uM doxorubicin, stronger effect = lower value.
[17] abbreviates: H69AR cells, compound alone cytotoxicity.

As a reminder, the viability is a read-out of living cells in per cent, often relative to untreated cells. In general, inhibition refers to the drop in the measured response relative to a control, in per cent.

Receptor tyrosine-protein kinase erbB-2 (Homo sapiens), sequence (P04626 whole entry, looked up): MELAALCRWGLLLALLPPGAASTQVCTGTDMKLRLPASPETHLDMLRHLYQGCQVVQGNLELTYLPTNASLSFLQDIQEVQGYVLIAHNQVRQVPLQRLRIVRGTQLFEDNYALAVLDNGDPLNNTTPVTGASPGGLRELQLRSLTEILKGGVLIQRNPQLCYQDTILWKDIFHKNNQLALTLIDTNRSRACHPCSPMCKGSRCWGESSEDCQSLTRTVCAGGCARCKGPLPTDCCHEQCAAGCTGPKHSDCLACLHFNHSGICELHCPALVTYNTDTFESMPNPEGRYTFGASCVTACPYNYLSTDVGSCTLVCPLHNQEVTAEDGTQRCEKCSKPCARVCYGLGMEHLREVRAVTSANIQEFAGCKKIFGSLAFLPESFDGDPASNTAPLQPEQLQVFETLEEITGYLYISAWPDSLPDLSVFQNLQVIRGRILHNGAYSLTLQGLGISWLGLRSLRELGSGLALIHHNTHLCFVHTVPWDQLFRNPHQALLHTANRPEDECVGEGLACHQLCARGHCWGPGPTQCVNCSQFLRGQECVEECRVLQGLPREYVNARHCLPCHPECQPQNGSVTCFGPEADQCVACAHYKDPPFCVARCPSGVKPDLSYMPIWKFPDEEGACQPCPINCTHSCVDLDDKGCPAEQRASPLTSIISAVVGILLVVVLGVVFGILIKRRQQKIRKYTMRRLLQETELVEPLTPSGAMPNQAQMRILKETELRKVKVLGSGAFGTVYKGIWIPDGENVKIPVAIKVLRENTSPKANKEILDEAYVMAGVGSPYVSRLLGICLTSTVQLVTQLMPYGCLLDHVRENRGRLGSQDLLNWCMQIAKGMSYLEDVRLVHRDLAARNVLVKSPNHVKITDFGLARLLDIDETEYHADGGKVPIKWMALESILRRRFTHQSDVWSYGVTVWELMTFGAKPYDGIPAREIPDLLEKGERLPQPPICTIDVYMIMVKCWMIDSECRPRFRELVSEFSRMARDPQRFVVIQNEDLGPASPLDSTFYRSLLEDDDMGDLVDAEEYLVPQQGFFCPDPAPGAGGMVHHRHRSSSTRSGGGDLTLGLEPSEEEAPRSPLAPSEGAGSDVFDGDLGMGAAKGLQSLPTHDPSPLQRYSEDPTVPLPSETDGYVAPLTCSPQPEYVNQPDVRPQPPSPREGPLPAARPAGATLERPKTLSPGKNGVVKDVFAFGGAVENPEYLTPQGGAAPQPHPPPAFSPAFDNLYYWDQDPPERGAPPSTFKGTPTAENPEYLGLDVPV

For the compound `O=C(NCCN1C(=O)C2C3C=CC(C3)C2C1=O)Nc1ccccn1` (stereo unspecified), the viability in assay [1] is 114%; in [3], 114% (inactive); in [4] it was 95.8% (inactive); in assay [5] (setting [16]) it was 83.3%; in [5] (setting [17]), 95.8%; in assay [11], 107% (inactive). Also, the viability in assay [12] was 92.2% (inactive). Besides, in assay [2], the Her2 level is 102% (inactive). In assay [5] (H69AR cells + 2 uM doxorubicin), the differential viability (reversal) is 12.5% (inactive). For the same compound, the values for the inhibition in assay [6], in assay [7] and in assay [13] were -3.6% (inactive), -2.33% (inactive) and 0.595% (inactive), respectively. For the same compound, the growth inhibition is 5% (inactive) in assay [8] and -0.24% (inactive) in assay [9]. Also, in [10], the viability increase is -0.81% (inactive). Besides, the RAM network inhibition in assay [14] is 3.24% (inactive).

With `CC(Sc1n[nH]c(=O)[nH]c1=O)C(=O)OCc1ccccc1` (stereo unspecified), the viability is 94% (inactive) in assay [3]; 116% (inactive) in [15]; 99.9% (inactive) in assay [4]; 88.3% in assay [5] (setting [16]); 99.9% in assay [5] (setting [17]); 103% (inactive) in assay [11]. For the same compound, the viability in [12] is 98.5% (inactive). Moreover, the differential viability (reversal) in assay [5] (H69AR cells + 2 uM doxorubicin) was 11.6% (inactive). The inhibition was -5.6% (inactive) in assay [6], -0.18% (inactive) in assay [7] and 1.66% (inactive) in [13]. For the same compound, the values for the growth inhibition in assay [8] and in assay [9] were -21.9% (inactive) and -8.41% (inactive), respectively. Besides, in assay [10], the viability increase is 0.49% (inactive). Besides, the RAM network inhibition in assay [14] is 5.73% (inactive).

Regarding `O=C(Nc1ccncc1)c1cc2ccccc2o1`, the viability in assay [3] was 113% (inactive); in assay [15] it was 101% (inactive); in assay [4] it was 105% (inactive); in assay [5] (setting [16]), 91.1%; in [5] (setting [17]), 105%; in assay [11] it was 95.7% (inactive). The viability in assay [12] is 95.9% (inactive). Moreover, in assay [5] (H69AR cells + 2 uM doxorubicin), the differential viability (reversal) was 13.8% (inactive). The inhibition in assay [6] was -0.4% (inactive); in assay [7] it was -0.36% (inactive); in assay [13] it was 1.73% (inactive). For the same compound, the growth inhibition in assay [8] is -10.7% (inactive); in assay [9], -6.96% (inactive). The viability increase in [10] is -0.51% (inactive). The RAM network inhibition in [14] is 4.22% (inactive).

As for `Cc1onc(-c2ccccc2)c1C(=O)NCc1cccnc1`, the viability in assay [3] was 102% (inactive); in assay [15], 100% (inactive); in [4] it was 99.4% (inactive); in assay [5] (setting [16]), 89.7%; in assay [5] (setting [17]), 99.4%; in assay [11] it was 98.2% (inactive). Moreover, the viability in assay [12] was 95.8% (inactive). The differential viability (reversal) in assay [5] (H69AR cells + 2 uM doxorubicin) was 9.66% (inactive). In addition, the inhibition was -3.33% (inactive) in assay [6], 3.09% (inactive) in assay [7] and 2.08% (inactive) in assay [13]. The growth inhibition in assay [8] is -14% (inactive); in [9], -11.6% (inactive). The viability increase in assay [10] is -1.32% (inactive). Besides, the RAM network inhibition in assay [14] was 1.71% (inactive).

For the compound `O=C(Nc1nc2c(s1)CCCC2)C1COc2ccccc2O1` (stereo unspecified), the viability in assay [3] was 103% (inactive); in [15], 63.1% (inactive); in assay [4], 88.3% (inactive); in [5] (setting [16]) it was 99%; in assay [5] (setting [17]), 88.3%; in assay [11], 90.3% (inactive). Also, the viability in assay [12] was 87% (inactive). Also, the differential viability (reversal) in assay [5] (H69AR cells + 2 uM doxorubicin) is -10.7% (inactive). For the same compound, the inhibition is -4.27% (inactive) in assay [6], -5.25% (inactive) in [7] and 0.75% (inactive) in assay [13]. For the same compound, the results for the growth inhibition in assay [8] and in [9] were -5.28% (inactive) and -7.76% (inactive), respectively. In [10], the viability increase is 0.74% (inactive). Besides, in [14], the RAM network inhibition was 0.16% (inactive).

On to `CCc1c(C)n([O-])c2c([n+]1=O)CCC2`, for which the viability in [3] is 104% (inactive); in assay [15] it was 89.2% (inactive); in assay [4] it was 103% (inactive); in [5] (setting [16]), 97%; in assay [5] (setting [17]), 103%; in assay [11], 99.4% (inactive). Also, in assay [12], the viability is 102% (inactive). Besides, the differential viability (reversal) in assay [5] (H69AR cells + 2 uM doxorubicin) is 5.73% (inactive). In addition, the results for the inhibition in assay [6], in assay [7] and in assay [13] were -5.54% (inactive), -2.62% (inactive) and 0.88% (inactive), respectively. Moreover, the growth inhibition in [8] was -8.65% (inactive); in assay [9] it was -5.88% (inactive). Moreover, the viability increase in assay [10] was -0.78% (inactive). In addition, in assay [14], the RAM network inhibition was 3.44% (inactive).

On to `Cn1c(C(=O)Nc2ccc3c(c2)OCO3)cc2c(=O)n(C)c3ccccc3c21`, for which the viability in assay [3] was 73% (inactive); in assay [15] it was 72.6% (inactive); in assay [4], 34.2% (active); in assay [5] (setting [16]), 26.6%; in [5] (setting [17]), 34.2%; in assay [11], 92.4% (inactive). Further, in assay [12], the viability is 91.5% (inactive). Moreover, the differential viability (reversal) in assay [5] (H69AR cells + 2 uM doxorubicin) was 7.56% (inactive). Moreover, the inhibition in assay [6] is -2.18% (inactive); in assay [7], 2% (inactive); in assay [13] it was 3.22% (inactive). For the same compound, the growth inhibition in assay [8] was -4.94% (inactive); in [9], -3.57% (inactive). For the same compound, the viability increase in [10] is -2.91% (inactive). The RAM network inhibition in [14] is 4.86% (inactive).

Regarding `Cn1c(=O)c2c(nc(CN3CCc4ccccc4C3)n2Cc2cccc(Cl)c2)n(C)c1=O`, the viability in assay [3] was 95% (inactive); in [15], 45.5% (inactive); in assay [4] it was 31.2% (active); in assay [5] (setting [16]), 18.5%; in [5] (setting [17]) it was 31.2%; in assay [11], 42.6% (inactive). In addition, in assay [12], the viability was 47.6% (inactive). Besides, the differential viability (reversal) in [5] (H69AR cells + 2 uM doxorubicin) is 12.7% (inactive). In addition, the inhibition was -3.2% (inactive) in assay [6], -1.33% (inactive) in assay [7] and -0.785% (inactive) in assay [13]. The growth inhibition in assay [8] is -8.07% (inactive); in assay [9] it was -5.74% (inactive). Besides, the viability increase in [10] is -7.3% (inactive). The RAM network inhibition in assay [14] was 4.55% (inactive).

`O=C(CCC(=O)OCC(=O)c1ccccc1)NC1CCCCC1`: the viability is 68% (inactive) in assay [3]; 108% (inactive) in assay [15]; 101% (inactive) in [4]; 86.1% in assay [5] (setting [16]); 101% in [5] (setting [17]); 93.6% (inactive) in [11]. For the same compound, in assay [12], the viability was 95.6% (inactive). In addition, in assay [5] (H69AR cells + 2 uM doxorubicin), the differential viability (reversal) was 14.9% (inactive). For the same compound, the inhibition was -7.33% (inactive) in assay [6], -5.82% (inactive) in [7] and -0.295% (inactive) in [13]. The growth inhibition in assay [8] was -6.58% (inactive); in [9], -5.45% (inactive). In addition, the viability increase in assay [10] is -0.49% (inactive). The RAM network inhibition in assay [14] was 5.37% (inactive).

Take `CCOC(=O)c1cc(NC(=O)SCC(=O)O)c(C)nc1C`: the viability in [3] was 82% (inactive); in [15], 123% (inactive); in assay [4] it was 88.1% (inactive); in assay [5] (setting [16]) it was 85.4%; in [5] (setting [17]), 88.1%; in assay [11] it was 96.1% (inactive). The viability in [12] is 101% (inactive). In [5] (H69AR cells + 2 uM doxorubicin), the differential viability (reversal) is 2.72% (inactive). For the same compound, the inhibition in [6] was 2.34% (inactive); in assay [7] it was -1.64% (inactive); in [13], 0.56% (inactive). Besides, the growth inhibition in [8] was 0.31% (inactive); in [9] it was 0.73% (inactive). For the same compound, the viability increase in assay [10] was 2.31% (inactive). For the same compound, the RAM network inhibition in [14] was 0.38% (inactive).
